# ELG1 DNA repair: inhibitors of ELG1-dependent DNA repair in HEK293T cells | Potency, µM (series often up to 46.1 µM), for inactives: at the top dose activity change, negative = inhibition, most hits filed as inhibitors | HEK293T ELG1-luciferase reporter, luminescence, 16 h; DNA damage induced by 5-fluorouridine | hit rate 2.3% among 330,000; further: potency means the concentration at half of the fitted maximal effect; nearly all actives have a fitted effect of over 55% in size
#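 Quantitative HTS, concentration-response format. 2,000 cells/well co-treated with 5-fluorouridine and compound, 16 hr in 5% CO2 at 37 °C; ONE-Glo luminescence read after 30 min.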
# TDP1 cell noCPT: qHTS for Inhibitors of human tyrosyl-DNA phosphodiesterase 1 (TDP1): qHTS in cells in absence of CPT; DT40 Tdp1-/- hTDP1 cells, no CPT, ATP luminescence, 48 h; Potency, µM (highest dose often 46.2 µM), without a hit: top-dose activity change, negative = growth inhibition, usual class: inhibitors; hit rate 15% among 420,000; further: potency means the concentration at half of the fitted maximal effect; nearly all actives have a fitted effect of over 55% in size
#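 Luminescent ATP content (CellTiter-Glo) served as the growth readout. Knockout chicken DT40 cells expressing human TDP1 were exposed to compounds without camptothecin for a minimum 48 hr at 37 °C.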
# DT40 TDP1 CPT: growth inhibition of DT40 Tdp1-/-;hTDP1 cells with camptothecin (screen for TDP1 inhibitors). chicken DT40 Tdp1-/-;hTDP1 cells + 20 nM CPT, ATP luminescence, 48 h. Potency, µM (titrated, usually from 46.2 µM), without a hit: top-dose activity change, negative = growth inhibition, hits mostly inhibitors. hit rate 12% among 420,000. AID 686979; further: potency means the concentration at half of the fitted maximal effect; nearly all actives have a fitted effect of over 55% in size
#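 Cell growth measured by CellTiter-Glo luminescence after a minimum 48 h, 37 C compound exposure with 20 nM CPT in Tdp1-knockout DT40 cells stably expressing hTDP1, seeded 400/well; qHTS titration format.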
# HT1080 IDH1KD tx: toxicity to HT-1080 IDH1 knockdown cells (counter line); HT-1080 IDH1 knockdown viability, ATP luminescence, 48 h; Potency, µM (doses to about 46.1 µM), for inactives: at the highest dose activity, negative = toxicity, most hits filed as cytotoxic; hit rate 2% among 360,000; AID 686971;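 further: potency means the concentration at half of the fitted maximal effect; 0% = DMSO wells and -100% = cell-free medium wells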
#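 After a 2 h attachment period, IDH1KD HT-1080 cells took pin-transferred compound for 48 h at 37 °C; ATP-based luminescence after 10 min room-temperature reagent incubation reported viability.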
# IL1B secr inh: blocks inflammasome-driven IL-1 beta release | activity change, % at 57.5 µM | hit rate 4.7% among 360,000 | THP-1 LPS/ATP IL-1B secretion, AlphaLISA, 16 h; hits give low values; in the data active means activity change below about -50%; inconclusive means mostly about -30% to -49%
#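 Secreted IL-1B measured by AlphaLISA bead assay after 16 h compound exposure of THP-1 cells; compounds (final up to 57.5 uM) added 1 h before LPS (250 ng/mL) and ATP (1.25 mM) stimulation; lower signal means less secretion.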
# HT1080NT lethal: kills 2HG-producing HT-1080-NT fibrosarcoma cells; HT-1080-NT fibrosarcoma viability, CellTiter-Glo ATP luminescence, 48 h; AID 686970; Potency, µM (titrated, usually from 46.1 µM), inactives show at the top dose activity, negative = less viability, hits mostly cytotoxic; hit rate 1.6% among 360,000;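 further: NT is the 2HG producing partner of a matched IDH1 knockdown line; potency means the concentration at half of the fitted maximal effect; 0% = DMSO-treated cells and -100% = media-only wells without cells; nearly all actives have a fitted effect of over 55% in size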
#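 Toxicity toward the 2HG-producing NT line was scored as %Activity, normalised to DMSO and no-cell wells, from CellTiter-Glo luminescence after 48 hours' treatment.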
# Active calls of the source: *; ? = inconclusive; · = not tested or not shown; [ ] = another dose, or the depositor's remark. A selection: hits, their analogues and other compounds. The true share with any hit is near 19%. Unless noted, the call rests on the fitted dose curve; in most records, active means well fitted curve in the direction sought with a large enough effect; inconclusive means small, poorly fitted or top-dose-only effect, or another doubt; inactive means no such curve, though single readings can be large; an effect the other way counts as inactive or inconclusive. Unless noted, on the % scale 0 is the no-effect control and ±100 the full control effect.
SMILES,ELG1 DNA repair,TDP1 cell noCPT,DT40 TDP1 CPT,HT1080 IDH1KD tx,IL1B secr inh,HT1080NT lethal
COc1ccc2nc(SC(C(=O)c3ccccc3)c3ccccc3)nc(C)c2c1 (centres undefined),17%,?,23µM*,11%,9,1%
O=C(Nc1c2c(nn1-c1ccc(Cl)cc1)CS(=O)(=O)C2)C1CC1,0%,0%,-1%,3%,0,2%
CCC(=O)c1cc(-c2nc3ccccc3n2C)n(C)c1,4%,-8%,2%,16%,10,?
O=P(O)(O)OC(Cn1cncn1)(Cn1cncn1)c1ccc(F)cc1F,·,5%,16%,·,·,·
COC(=O)[C@]1(Cc2ccccc2)N[C@H](c2ccc(-c3cc(C(C)=O)cs3)cc2)[C@@H]2C(=O)N(C)C(=O)[C@@H]21,8%,23µM*,16µM*,6%,3,2%
CCN(CC(=O)Nc1ccccc1C(F)(F)F)C(=O)c1ccccc1OCc1ccc(F)cc1,·,21µM*,16µM*,-1%,-18,0%
O=S(=O)(c1ccccc1)N1CCC2(CCN(c3ccc(-c4ccccc4)cc3)CC2)CC1,·,-6%,?,·,·,·
O=[N+]([O-])c1ccc2nc(/C=C/c3ccc(Cl)cc3)[nH]c2c1,?,18µM*,21µM*,?,-94*,?
CC(C)Cn1c(CN2CCN(c3cccc(Cl)c3)CC2)nc2c1c(=O)[nH]c(=O)n2C,·,21µM*,18µM*,·,·,·
Cc1nnc(NC(=O)c2ccc(S(=O)(=O)N3CCCCC3C)cc2)o1 (centres undefined),-4%,-20%,-22%,-14%,-10,-5%
COc1ccc(/C=N/NC(=O)c2cccnc2)cc1CSc1ccccn1,?,6.5µM*,6.5µM*,12µM*,60,23µM*
COc1ccc(COC(=O)c2ccc(S(=O)(=O)N3CCCCC3)cc2)cc1OC,3%,-7%,-4%,-1%,4,6%
COc1ccc(C(=O)Nc2ccccn2)cc1,-2%,0%,6%,9%,0,17%
CCOC(=O)c1c(-c2ccccc2)oc2cc(Br)c(OCc3ccccc3)cc12,·,-4%,-17%,·,·,·
NC(=O)C1CCN(C(c2ccccc2Cl)c2nnnn2Cc2ccc3c(c2)OCO3)CC1 (centres undefined),-3%,-18%,10%,1%,-2,1%
COC(=O)c1c(N)[nH]c(C(=O)c2ccccc2)c1-c1ccccc1Br,·,16µM*,?,3%,30,5%
CCC(C(=O)NCCCN(CC)Cc1ccccc1)n1nc(C)c2sc3ccccc3c2c1=O (centres undefined),-4%,?,?,?,12,2%
COc1ccc(N=Nc2cc(C)ccc2O)cc1,?,1%,-23%,0%,-8,-4%
CC(C)n1c(-c2ccccc2F)n[nH]c1=S,-8%,-12%,-1%,?,-1,?
Cc1cc(C)cc(-n2c(SCC(=O)NC3CCCCC3)nc3c([nH]c4ccccc43)c2=O)c1,·,?,16µM*,·,·,·
CCOC(=O)c1ccccc1NC1c2ccccc2C(=O)N1c1cc(C)ccn1 (centres undefined),-5%,?,23µM*,-9%,2,4%
Cc1nc(N2CCC(C)CC2)c2c(C)c(C(=O)Nc3cccc(C(F)(F)F)c3)sc2n1,-16%,?,?,?,0,?
O=C(CCNC(=O)Cn1cnc2ccccc2c1=O)NCCC1=CCCCC1,6%,-4%,?,-20%,22,2%
Cc1nc2c(OCc3ccc(F)c(F)c3)cccn2c1N(C)C(=O)CCC1CCCC1,·,16µM*,?,18µM*,-13,?
CC(C)(C)C(=O)c1c(N)[nH]c(C(=O)c2ccccc2)c1-c1c(F)cccc1F,·,21µM*,?,-23%,-26,-6%
SMILES,ELG1 DNA repair,TDP1 cell noCPT,DT40 TDP1 CPT,HT1080 IDH1KD tx,IL1B secr inh,HT1080NT lethal
C[C@@H]1CN([C@@H](C)CO)C(=O)c2cc(NC(=O)C3CC3)ccc2O[C@@H]1CN(C)C(=O)NC1CCCCC1,9%,?,-9%,10%,16,9%
CC(C)c1cccc(C(C)C)c1NC(=O)OC1CCCCC1,·,?,?,10%,2,23%
CC1CCN(CC(=O)Nc2ccc(S(=O)(=O)N3C(C)CCCC3C)cc2)CC1 (centres undefined),-14%,15µM*,?,12%,0,-13%
COc1cccc(OC)c1C1=CC(=O)C[C@H](c2ccc3c(c2)OCO3)C1,9.2µM*,-59%,?,?,-18,?
Oc1ccc(Cl)cc1CNCc1ccc(F)c(F)c1,16%,-23%,?,-3%,?,1%
Cc1nn(Cc2c(F)c(F)c(F)c(F)c2F)c(C)c1NC(=O)c1c([N+](=O)[O-])cnn1C,-3%,12µM*,13µM*,6%,7,2%
COc1ccc(N2CCN(C(=O)c3c(C)nn(-c4ccccc4)c3C)CC2)cc1,?,?,?,8%,-9,5%
CCOC(=O)Cc1cn(C(=O)OC(C)(C)C)c2ccccc12,23%,?,?,4%,16,5%
C[N+](C)(C)CCCNC(=O)c1ccc(/C=N/O)nc1,11%,20%,-10%,13%,22,8%
COc1ccc(N2CCN(C(=O)/C=C/[C@H]3O[C@@H](n4ccc(=O)[nH]c4=O)[C@H](O)[C@@H]3O)CC2)cc1,·,0%,-7%,9%,11,2%
COc1ccc(-n2cc(CNCCCN3CCCC3=O)c(-c3ccccc3Cl)n2)cc1,-4%,16µM*,16µM*,6%,?,2%
CCC(C)(C)n1nnnc1C(c1cc(OC)c(OC)c(OC)c1)N1CCN(c2ccccc2)CC1 (centres undefined),0%,-22%,-9%,11%,-3,6%
COc1ccc(N2CC(C(=O)N(CC(C)C)c3c(N)n(Cc4ccccc4)c(=O)[nH]c3=O)CC2=O)c(OC)c1 (centres undefined),23%,-16%,-5%,5%,14,5%
Cc1ccc2oc(=O)cc(CN3CCN(Cc4ccccc4)CC3)c2c1,7%,-9%,-22%,-4%,23,-2%
COc1ccccc1NC(=O)CSc1nc2n[nH]c(C)c2c(=N)n1-c1ccccc1Cl,?,26µM*,23µM*,?,-8,-13%[9.24 µM]
Cc1cc(C(C)(C)C)cc(C)c1COC(=O)CN1C(=O)NC2(CCCC2)C1=O,3%,?,-25%,-2%,22,1%
CC1=NN(c2ccccc2)C(=O)C1N=Nc1cccc(O)c1 (centres undefined),?,16µM*,16µM*,?,42,?
O=c1c(-c2ccco2)nc2ccccc2n1C(c1ccccn1)c1nc2ccccc2[nH]1 (centres undefined),·,?,?,-7%,0,-18%
COc1ccc(-c2nc(C#N)c(N3CCCCCC3)o2)cc1,?,18µM*,18µM*,-18%,-63*,0%
CCOC(=O)Nc1c(C(=O)OC)[nH]c2cc(OC)ccc12,0%,21µM*,?,-8%,30,-11%
